# “And” between values parts separate entries of the source, which are not always exact repeats. Identical values can stand only once. Inconclusive results are not listed. More than one record can exist for a structure, and the calls need not agree. The source made the active and inactive calls. Rule for the calls, unless noted: active = hit-call score of the fitted dose curve at least 0.9, where 1 is the maximum; inconclusive = response in the unintended direction; inactive = score below 0.9.
# Experiments:
# [1] = target: human CYP2C9, CYP2C9 (gene 1559) (UniProt P11712); assay: NVS_ADME_hCYP2C9: NovaScreen (NVS) CYP450-related Enzyme Activity (ADME) Assay for human CYP2C9 (AID 2283108)
# Summary of the method: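 Fluorescence readout of CYP2C9 activity (SF9-expressed human enzyme) at 0.75 h. The primary screen used 10 uM in duplicate, with concentration-response follow-up for actives; acetonitrile was the negative control.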
# [2] = target: Cytochrome P450 2C19 (Homo sapiens) (UniProt P33261); assay: NVS_ADME_hCYP2C19: NovaScreen (NVS) CYP450-related Enzyme Activity (ADME) Assay for human CYP2C19 (AID 2283113);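 note: potency for inhibition seen as loss of fluorescent signal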
# Summary of the method: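 Cell-free recombinant human CYP2C19 from insect cells, fluorescent substrate; activity read by fluorescence intensity 1 h after dosing. Primary screen in duplicate at 10 uM; actives retested in concentration series. Signal loss versus acetonitrile negative control.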
# [3] = target: human CYP1A2, CYP1A2 (gene 1544) (UniProt P05177); assay: NVS_ADME_hCYP1A2: NovaScreen (NVS) CYP450-related Enzyme Activity (ADME) Assay for human CYP1A2 (AID 2283102);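 for AC50: potency for inhibition since loss of fluorescence marks reduced CYP1A2 activity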
# Summary of the method: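 Recombinant human CYP1A2 from insect cells, cell-free, fluorogenic substrate; read 0.5 h after dosing with loss of fluorescence signal indicating inhibition. Primary screen in duplicate at 10 uM, acetonitrile as negative control.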
# [4] = target: Cytochrome P450 2C18 (Homo sapiens) (UniProt P33260); assay: NVS_ADME_hCYP2C18: NovaScreen (NVS) CYP450-related Enzyme Activity (ADME) Assay for human CYP2C18 (AID 2283103; active = hit-call score of the fitted dose curve at least 0.9, where 1 is the maximum; inactive = score below 0.9)
# Summary of the method: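 Enzyme activity measured by fluorescence 0.5 h after compound addition, using recombinant CYP2C18 and a specific substrate. Actives from duplicate 10 uM screening were retested in concentration series (top 20 uM); acetonitrile served as negative baseline.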
# [5] = target: human CYP2J2, CYP2J2 (gene 1573) (UniProt P51589); assay: NVS_ADME_hCYP2J2: NovaScreen (NVS) CYP450-related Enzyme Activity (ADME) Assay for human CYP2J2 (AID 2283106)
# Method: NVS_ADME_hCYP2J2 is a biochemical, single-readout assay that uses extracted gene-proteins in a cell-free assay. Measurements were taken 1 hour after chemical dosing in a 96-well plate.NVS_ADME_hCYP2J2 is one of one assay component(s) measured or calculated from the NVS_ADME_hCYP2J2 assay. It is designed to make measurements of enzyme activity, a form of enzyme reporter, as detected with fluorescence intensity signals by Fluorescence technology.Data from the assay component NVS_ADME_hCYP2J2 was analyzed into 1 assay endpoint. This assay endpoint, NVS_ADME_hCYP2J2, was analyzed in the positive analysis fitting direction relative to Acetonitrile as the negative control and baseline of activity. Using a type of enzyme reporter, loss-of-signal activity can be used to understand changes in the enzymatic activity as they relate to the gene CYP2J2. Furthermore, this assay endpoint can be referred to as a primary readout, because this assay has produced multiple assay endpoints where this one serves a enzymatic activity function. To generalize the intended target to other relatable targets, this assay endpoint is annotated to the cyp intended target family, where the subfamily is xenobiotic metabolism. […]
# [6] = target: human CYP2D6, CYP2D6 (gene 1565) (UniProt P10635); assay: NVS_ADME_hCYP2D6: NovaScreen (NVS) CYP450-related Enzyme Activity (ADME) Assay for human CYP2D6 (AID 2283107)
# Summary of the method: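 Cell-free assay using recombinant human CYP2D6 expressed in insect cells, with a fluorogenic substrate read after 1 h. Primary screen in duplicate at 10 uM; actives followed up in concentration series. Loss of signal fitted relative to acetonitrile.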
# [7] = target: Cytochrome P450 3A4 (Homo sapiens) (UniProt P08684); assay: NVS_ADME_hCYP3A4: NovaScreen (NVS) CYP450-related Enzyme Activity (ADME) Assay for human CYP3A4 (AID 2283110)
# Summary of the method: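 Compounds screened in duplicate at 10 uM, with follow-up concentration-response for actives, against insect-cell-expressed recombinant enzyme. Activity read by fluorescence 0.33 h after dosing; loss of signal versus acetonitrile control indicates inhibition.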
# [8] = target: rat CYP2A1, Cyp2a1 (gene 24894) (UniProt P11711); assay: NVS_ADME_rCYP2A1: NovaScreen (NVS) CYP450-related Enzyme Activity (ADME) Assay for rat CYP2A1 (AID 2283114; active = hit-call score of the fitted dose curve at least 0.9, where 1 is the maximum; inactive = score below 0.9)
# Summary of the method: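 Cell-free fluorescence enzyme-activity read on recombinant rat CYP2A1, taken 0.75 h post-dosing. Compounds were screened in duplicate at 10 uM, then hits tested in concentration series (max 20 uM); inhibition scored relative to acetonitrile baseline.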
# [9] = target: rat CYP2A2, Cyp2a2 (gene 24895) (UniProt P15149); assay: NVS_ADME_rCYP2A2: NovaScreen (NVS) CYP450-related Enzyme Activity (ADME) Assay for rat CYP2A2 (AID 2283116)
# Summary of the method: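 Compounds first tested in duplicate at 10 uM, then in singleton concentration series up to 20 uM when over threshold. Activity of the recombinant enzyme read by fluorescence at 0.2 h, normalised to acetonitrile vehicle.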
# [10] = target: human CYP4F12, CYP4F12 (gene 66002) (UniProt Q9HCS2); assay: NVS_ADME_hCYP4F12: NovaScreen (NVS) CYP450-related Enzyme Activity (ADME) Assay for human CYP4F12 (AID 2283111)
# Summary of the method: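 Recombinant enzyme with a fluorescent substrate, signal read at 0.5 h post-dose; activity loss analysed relative to acetonitrile. Compounds first run in duplicate at 10 uM, with follow-up concentration-response testing of actives.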
# Chain of human CYP2C9, CYP2C9 (gene 1559) (P11712 whole entry, looked up): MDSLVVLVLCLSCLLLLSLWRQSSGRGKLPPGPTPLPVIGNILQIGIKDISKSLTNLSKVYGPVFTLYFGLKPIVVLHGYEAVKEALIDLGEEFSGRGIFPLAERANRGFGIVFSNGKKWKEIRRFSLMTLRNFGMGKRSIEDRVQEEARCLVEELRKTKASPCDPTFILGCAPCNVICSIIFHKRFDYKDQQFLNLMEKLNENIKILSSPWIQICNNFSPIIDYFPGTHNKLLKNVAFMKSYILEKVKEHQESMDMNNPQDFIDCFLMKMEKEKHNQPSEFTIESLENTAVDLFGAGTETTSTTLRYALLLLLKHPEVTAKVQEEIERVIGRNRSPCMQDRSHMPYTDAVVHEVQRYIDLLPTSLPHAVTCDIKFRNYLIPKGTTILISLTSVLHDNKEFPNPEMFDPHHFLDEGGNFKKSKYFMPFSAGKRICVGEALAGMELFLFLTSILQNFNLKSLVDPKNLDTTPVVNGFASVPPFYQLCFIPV
# Chain of Cytochrome P450 2C18 (Homo sapiens) (P33260 whole entry, looked up): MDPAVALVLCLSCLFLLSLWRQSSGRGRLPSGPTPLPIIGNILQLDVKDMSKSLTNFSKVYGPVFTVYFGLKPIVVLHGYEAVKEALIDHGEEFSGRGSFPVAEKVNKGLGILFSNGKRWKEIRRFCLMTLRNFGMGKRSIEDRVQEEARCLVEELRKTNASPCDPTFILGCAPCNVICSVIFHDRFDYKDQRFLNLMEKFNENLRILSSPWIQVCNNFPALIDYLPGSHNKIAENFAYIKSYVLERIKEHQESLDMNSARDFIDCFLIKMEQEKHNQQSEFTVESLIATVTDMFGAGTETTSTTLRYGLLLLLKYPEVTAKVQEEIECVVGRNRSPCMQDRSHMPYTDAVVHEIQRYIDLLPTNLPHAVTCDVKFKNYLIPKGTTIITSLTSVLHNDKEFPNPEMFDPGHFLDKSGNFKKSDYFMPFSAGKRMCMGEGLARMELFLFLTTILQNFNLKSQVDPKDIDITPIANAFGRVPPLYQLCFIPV
# Chain of human CYP2D6, CYP2D6 (gene 1565) (P10635 whole entry, looked up): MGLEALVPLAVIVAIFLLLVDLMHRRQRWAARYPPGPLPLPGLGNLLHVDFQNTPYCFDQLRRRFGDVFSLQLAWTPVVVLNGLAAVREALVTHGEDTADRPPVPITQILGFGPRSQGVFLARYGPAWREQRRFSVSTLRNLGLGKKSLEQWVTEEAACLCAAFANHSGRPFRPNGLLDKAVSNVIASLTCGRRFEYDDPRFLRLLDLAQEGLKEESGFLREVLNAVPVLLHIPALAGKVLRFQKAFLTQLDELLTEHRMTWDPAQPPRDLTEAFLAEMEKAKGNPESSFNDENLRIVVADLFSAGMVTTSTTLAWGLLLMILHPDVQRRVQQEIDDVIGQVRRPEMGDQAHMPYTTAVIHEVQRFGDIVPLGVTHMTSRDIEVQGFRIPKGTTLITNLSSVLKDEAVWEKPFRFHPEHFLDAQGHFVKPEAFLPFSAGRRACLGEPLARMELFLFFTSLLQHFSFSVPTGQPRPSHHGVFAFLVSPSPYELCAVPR
# Chain of Cytochrome P450 3A4 (Homo sapiens) (P08684 whole entry, looked up): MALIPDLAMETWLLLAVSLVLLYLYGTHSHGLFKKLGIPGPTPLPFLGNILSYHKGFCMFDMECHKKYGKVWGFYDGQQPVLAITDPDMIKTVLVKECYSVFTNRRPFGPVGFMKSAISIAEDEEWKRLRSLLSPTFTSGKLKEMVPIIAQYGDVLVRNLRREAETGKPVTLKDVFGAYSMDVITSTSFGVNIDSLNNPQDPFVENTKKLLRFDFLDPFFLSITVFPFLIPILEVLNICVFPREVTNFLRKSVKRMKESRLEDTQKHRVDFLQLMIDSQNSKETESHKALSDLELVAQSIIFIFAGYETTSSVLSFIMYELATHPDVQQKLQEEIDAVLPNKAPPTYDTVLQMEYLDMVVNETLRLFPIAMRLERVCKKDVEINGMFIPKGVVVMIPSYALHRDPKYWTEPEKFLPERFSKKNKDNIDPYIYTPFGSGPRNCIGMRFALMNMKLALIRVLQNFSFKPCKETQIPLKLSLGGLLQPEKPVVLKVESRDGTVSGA
# Chain of human CYP1A2, CYP1A2 (gene 1544) (P05177 whole entry, looked up): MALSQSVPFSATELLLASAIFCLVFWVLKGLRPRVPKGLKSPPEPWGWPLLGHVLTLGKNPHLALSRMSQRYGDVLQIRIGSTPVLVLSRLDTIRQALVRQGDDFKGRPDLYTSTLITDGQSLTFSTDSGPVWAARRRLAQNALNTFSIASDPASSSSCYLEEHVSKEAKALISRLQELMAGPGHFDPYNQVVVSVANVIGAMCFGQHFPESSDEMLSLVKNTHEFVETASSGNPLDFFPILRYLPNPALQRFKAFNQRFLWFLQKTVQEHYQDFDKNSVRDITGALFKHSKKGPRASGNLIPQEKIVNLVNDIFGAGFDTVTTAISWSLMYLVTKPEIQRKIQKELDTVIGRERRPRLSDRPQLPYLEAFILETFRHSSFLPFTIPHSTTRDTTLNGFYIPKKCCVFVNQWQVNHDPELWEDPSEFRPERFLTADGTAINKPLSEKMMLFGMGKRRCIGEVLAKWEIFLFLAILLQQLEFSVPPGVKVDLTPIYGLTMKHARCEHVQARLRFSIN
# Chain of rat CYP2A2, Cyp2a2 (gene 24895) (P15149 whole entry, looked up): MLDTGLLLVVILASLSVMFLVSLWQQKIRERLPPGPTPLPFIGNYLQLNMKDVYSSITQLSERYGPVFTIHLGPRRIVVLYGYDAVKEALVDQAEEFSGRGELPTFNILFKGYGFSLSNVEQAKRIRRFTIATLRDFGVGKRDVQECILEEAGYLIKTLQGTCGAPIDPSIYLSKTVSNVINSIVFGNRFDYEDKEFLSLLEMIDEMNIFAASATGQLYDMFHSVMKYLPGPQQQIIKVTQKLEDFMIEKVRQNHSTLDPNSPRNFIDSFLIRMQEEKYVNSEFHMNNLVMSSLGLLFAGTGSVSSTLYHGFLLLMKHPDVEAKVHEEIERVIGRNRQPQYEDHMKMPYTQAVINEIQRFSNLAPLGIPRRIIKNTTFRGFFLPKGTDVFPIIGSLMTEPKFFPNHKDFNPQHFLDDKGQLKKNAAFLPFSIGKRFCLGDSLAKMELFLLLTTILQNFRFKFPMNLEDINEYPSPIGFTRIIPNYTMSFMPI
# Chain of rat CYP2A1, Cyp2a1 (gene 24894) (P11711 whole entry, looked up): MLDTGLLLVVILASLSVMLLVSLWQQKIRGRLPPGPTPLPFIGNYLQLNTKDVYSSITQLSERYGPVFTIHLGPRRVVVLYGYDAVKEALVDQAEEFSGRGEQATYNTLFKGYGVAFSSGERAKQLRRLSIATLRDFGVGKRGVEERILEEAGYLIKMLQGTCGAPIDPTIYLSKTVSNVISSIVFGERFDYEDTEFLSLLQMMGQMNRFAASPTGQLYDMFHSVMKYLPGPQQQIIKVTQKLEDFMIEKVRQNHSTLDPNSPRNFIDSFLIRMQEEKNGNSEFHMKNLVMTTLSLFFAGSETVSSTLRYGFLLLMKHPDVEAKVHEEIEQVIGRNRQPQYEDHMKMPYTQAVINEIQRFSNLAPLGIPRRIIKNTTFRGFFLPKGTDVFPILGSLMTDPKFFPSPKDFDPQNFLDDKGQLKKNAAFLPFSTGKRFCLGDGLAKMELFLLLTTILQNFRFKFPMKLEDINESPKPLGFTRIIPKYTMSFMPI
# Chain of human CYP2J2, CYP2J2 (gene 1573) (P51589 whole entry, looked up): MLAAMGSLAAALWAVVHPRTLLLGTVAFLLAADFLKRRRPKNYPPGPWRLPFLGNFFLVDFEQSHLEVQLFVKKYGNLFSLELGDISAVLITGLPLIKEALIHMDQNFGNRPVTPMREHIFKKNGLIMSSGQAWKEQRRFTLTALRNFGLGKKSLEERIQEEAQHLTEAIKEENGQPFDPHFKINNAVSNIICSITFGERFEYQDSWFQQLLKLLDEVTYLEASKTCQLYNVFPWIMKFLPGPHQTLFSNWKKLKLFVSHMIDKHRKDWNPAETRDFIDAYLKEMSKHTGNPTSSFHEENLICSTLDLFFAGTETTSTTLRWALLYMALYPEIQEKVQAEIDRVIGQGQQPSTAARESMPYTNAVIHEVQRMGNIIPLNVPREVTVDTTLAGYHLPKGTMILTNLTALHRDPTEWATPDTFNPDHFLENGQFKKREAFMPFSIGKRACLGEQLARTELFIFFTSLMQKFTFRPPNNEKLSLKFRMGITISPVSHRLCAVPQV
# Chain of human CYP4F12, CYP4F12 (gene 66002) (Q9HCS2 whole entry, looked up): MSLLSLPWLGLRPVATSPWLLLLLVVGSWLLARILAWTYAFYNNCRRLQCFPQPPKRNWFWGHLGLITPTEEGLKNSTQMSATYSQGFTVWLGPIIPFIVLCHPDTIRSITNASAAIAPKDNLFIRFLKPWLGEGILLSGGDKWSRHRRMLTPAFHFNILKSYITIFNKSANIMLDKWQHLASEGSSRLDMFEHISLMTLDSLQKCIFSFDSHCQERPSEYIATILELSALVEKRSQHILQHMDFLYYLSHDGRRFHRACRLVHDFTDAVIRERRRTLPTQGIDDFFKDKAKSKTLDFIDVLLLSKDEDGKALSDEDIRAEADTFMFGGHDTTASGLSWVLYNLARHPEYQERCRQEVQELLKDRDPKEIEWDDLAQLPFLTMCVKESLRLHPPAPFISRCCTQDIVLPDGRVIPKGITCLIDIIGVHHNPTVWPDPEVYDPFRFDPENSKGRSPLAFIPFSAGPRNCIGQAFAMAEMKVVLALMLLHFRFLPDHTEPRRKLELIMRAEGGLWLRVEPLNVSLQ
smiles,measurement,setting,value
COP(=S)(OC)Oc1ccc(S(=O)(=O)N(C)C)cc1,AC50,[1],0.0779 µM (active)
same,AC50,[2],0.19 µM (active)
COP(=S)(OC)Oc1ccc(Sc2ccc(OP(=S)(OC)OC)cc2)cc1,AC50,[3],7610 nM (active)
same,AC50,[4],5830 nM (active)
same,AC50,[5],3300 nM (active)
same,AC50,[1],505 nM (active) and 5.52 µM (active)
same,AC50,[2],4.32 µM (active) and 1.06 µM (active)
O=S(=O)(c1ccc(Cl)cc1)c1ccc(Cl)cc1,AC50,[2],1.39 µM (active) and 821 nM (active)
CCCCCCCCC(=O)NCc1ccc(O)c(OC)c1,AC50,[6],3450 nM (active)
same,AC50,[1],3.95 µM (active)
same,AC50,[2],1.66 µM (active)
CC(C)(C)c1cc(O)ccc1O,AC50,[6],7540 nM (active)
same,AC50,[1],5.93 µM (active)
same,outcome,[7],inactive
same,AC50,[2],5.9 µM (active)
Nc1cccc2ccccc12,AC50,[6],3450 nM (active)
COc1cc2c(cc1OC)[C@@]13CCN4CC5=CCO[C@H]6CC(=O)N2[C@H]1[C@H]6[C@H]5C[C@H]43,AC50,[6],5000 nM (active)
CC1(C)CCC(Cc2ccc(Cl)cc2)C1(O)Cn1cncn1 (stereo unspecified),AC50,[1],0.419 µM (active)
same,AC50,[7],2750 nM (active)
same,AC50,[2],0.304 µM (active)
same,AC50,[8],2500 nM (active)
same,AC50,[9],40.4 nM (active)
COc1cc(-c2ccc(N)c(OC)c2)ccc1N,AC50,[3],1270 nM (active)
same,outcome,[3],inactive
same,AC50,[1],7.03 µM (active)
same,AC50,[2],3.49 µM (active) and 2.33 µM (active)
BrCCBr,outcome,[9],inactive
O=C1C2(Cl)C3(Cl)C4(Cl)C(Cl)(Cl)C5(Cl)C3(Cl)C1(Cl)C5(Cl)C24Cl (stereo unspecified),AC50,[4],519 nM (active)
same,AC50,[1],82.1 nM (active) and 2.8 µM (active) and 487 nM (active)
same,outcome,[7],inactive
same,AC50,[2],458 nM (active) and 1.44 µM (active) and 374 nM (active)
Nc1ccc(-c2ccc(N)c(Cl)c2)cc1Cl,AC50,[1],1.24 µM (active)
same,AC50,[2],2.34 µM (active)
CC12CC1(C)C(=O)N(c1cc(Cl)cc(Cl)c1)C2=O (stereo unspecified),outcome,[7],inactive
same,AC50,[8],881 nM (active)
same,AC50,[9],4980 nM (active)
CC(=O)[O][Hg][c]1ccccc1,AC50,[3],3310 nM (active)
same,AC50,[6],4160 nM (active)
same,AC50,[1],9.85 µM (active)
same,AC50,[7],1280 nM (active)
same,AC50,[10],1900 nM (active)
same,AC50,[2],1.04 µM (active)
Oc1ccc(-c2ccccc2)cc1,AC50,[2],0.47 µM (active)
CC(C)(c1ccccc1)c1ccc(O)c(C(C)(C)c2ccccc2)c1,outcome,[7],inactive
Fc1ccc(C2(Cn3cncn3)OC2c2ccccc2Cl)cc1 (stereo unspecified),AC50,[3],5360 nM (active)
same,AC50,[1],6.5 µM (active)
same,AC50,[7],5960 nM (active)
same,AC50,[2],1.56 µM (active)
same,AC50,[8],2980 nM (active)
same,AC50,[9],353 nM (active)
CCC(=O)C(CC(C)N(C)C)(c1ccccc1)c1ccccc1 (stereo unspecified),AC50,[6],1230 nM (active)
CC(C)C1CCC(Cc2ccc(Cl)cc2)C1(O)Cn1cncn1 (stereo unspecified),AC50,[9],106 nM (active)
CCOC(=O)Nc1cccc(OC(=O)Nc2ccccc2)c1,AC50,[3],11400 nM (active)
same,AC50,[8],6840 nM (active)
O=C(O)C(F)(F)C(F)(F)C(F)(F)C(F)(F)C(F)(F)C(F)(F)C(F)(F)C(F)(F)C(F)(F)C(F)(F)F,AC50,[1],1.58 µM (active)
same,AC50,[2],16.2 µM (active)
Clc1ccc(C2(Cn3cncn3)CC(Br)CO2)c(Cl)c1 (stereo unspecified),AC50,[4],6470 nM (active)
same,AC50,[1],6.63 µM (active)
same,AC50,[7],2000 nM (active)
same,AC50,[2],0.243 µM (active)
same,AC50,[8],577 nM (active)
same,AC50,[9],82.9 nM (active)
CCOP(=S)(OCC)Oc1ccc(S(C)=O)cc1 (stereo unspecified),AC50,[1],3.31 µM (active)
same,AC50,[2],0.528 µM (active)
O=C(Nc1ccc2[nH]ccc2c1)c1cc2cc(F)ccc2n1Cc1cccc(F)c1,outcome,[3],inactive
CCN1CCC2(CC1)COc1cc3c(cc12)N(C(=O)c1ccc(-c2ccc(-c4nnc(C)o4)cc2C)cc1)CC3,AC50,[2],2.84 µM (active)
CCOP(=S)(OCC)SCSP(=S)(OCC)OCC,outcome,[3],inactive
same,AC50,[2],4.36 µM (active)
Cn1sc(Cl)cc1=O,outcome,[3],inactive
same,AC50,[7],2770 nM (active)
same,AC50,[2],5.77 µM (active)

# — PubChem BioAssay (EPA / NIEHS)
